For test [1], the target named is ATP-dependent 6-phosphofructokinase (Trypanosoma brucei brucei) (UniProt O15648). The test is described as follows: qHTS Assay to Find Inhibitors of T. brucei phosphofructokinase: hit validation (AID 492961).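 Further: luminescence reports ADP formed as PFK phosphorylates fructose-6-phosphate with ATP; series mostly up to about 51 µM.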 The method in brief:
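PFK 1.25 nM, F6P 0.5 mM, ATP 0.1 mM, MgCl2 5 mM, 0.1 M TEA pH 8.0, Tween20 0.01%, BSA 0.1%; 45 min RT. ADP-Glo two-step detection, luminescence. qHTS titration; curve fitting with curve-class categorization.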

Test [2] deals with Chromobox protein homolog 1 (Homo sapiens) (UniProt P83916). The test is described as follows: qHTS Validation Assay for Inhibitors of HP1-beta Chromodomain Interactions with Methylated Histone Tails (AID 488953).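 Further: loss of AlphaScreen luminescence from HP1-beta binding biotinylated H3K9me3 peptide; series mostly up to about 110 µM; nearly all actives have a fitted effect of over 50% in size.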 The method in brief:
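HP1-beta (50 nM) preformed 30 min with biotinylated H3(1-18)K9me3 peptide (50 nM) in PBS pH 7.4, 0.01% Tween-20. Compounds added for 30 min at room temperature. Complex disruption read by AlphaScreen with streptavidin donor/nickel chelate acceptor beads (10 ug/mL each).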
A general note: In qHTS, concentration-response curves come from the screen itself.

For test [3], the target named is Methanococcus maripaludis chaperonin (MmCpn) (UniProt Q6LX38). Briefly: High-Throughput Screening for Modulators of Cytosolic Chaperonin Activity: MmCpn Primary Screen (AID 488978).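 Further: 50 nM MmCpn enzyme hydrolysing 30 µM ATP at 37 °C.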 Summed up:
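Measures ATPase turnover of the M. maripaludis chaperonin (50 nM final) against 30 uM ATP over 10 min at 37C, with compound added 5 min beforehand at room temperature. ADP is quantified by HTRF immunodetection.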

In test [4] the target is Thyrotropin receptor (Homo sapiens) (UniProt P16473). The test is described as follows: qHTS Assay for Antagonists of the Thyroid Stimulating Hormone Receptor (AID 488980). Further: series mostly up to about 58 µM. Summed up: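 Cells expressing human TSHR (HEK293) are dispensed in HBSS/HEPES containing 70 uM RO 20-1724, compound is added, then TSH at EC80 (4 nM final). Antibody in lysis buffer follows, 30 minutes at room temperature before HTRF detection.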
Sequence of Thyrotropin receptor (Homo sapiens) (P16473 whole entry, looked up): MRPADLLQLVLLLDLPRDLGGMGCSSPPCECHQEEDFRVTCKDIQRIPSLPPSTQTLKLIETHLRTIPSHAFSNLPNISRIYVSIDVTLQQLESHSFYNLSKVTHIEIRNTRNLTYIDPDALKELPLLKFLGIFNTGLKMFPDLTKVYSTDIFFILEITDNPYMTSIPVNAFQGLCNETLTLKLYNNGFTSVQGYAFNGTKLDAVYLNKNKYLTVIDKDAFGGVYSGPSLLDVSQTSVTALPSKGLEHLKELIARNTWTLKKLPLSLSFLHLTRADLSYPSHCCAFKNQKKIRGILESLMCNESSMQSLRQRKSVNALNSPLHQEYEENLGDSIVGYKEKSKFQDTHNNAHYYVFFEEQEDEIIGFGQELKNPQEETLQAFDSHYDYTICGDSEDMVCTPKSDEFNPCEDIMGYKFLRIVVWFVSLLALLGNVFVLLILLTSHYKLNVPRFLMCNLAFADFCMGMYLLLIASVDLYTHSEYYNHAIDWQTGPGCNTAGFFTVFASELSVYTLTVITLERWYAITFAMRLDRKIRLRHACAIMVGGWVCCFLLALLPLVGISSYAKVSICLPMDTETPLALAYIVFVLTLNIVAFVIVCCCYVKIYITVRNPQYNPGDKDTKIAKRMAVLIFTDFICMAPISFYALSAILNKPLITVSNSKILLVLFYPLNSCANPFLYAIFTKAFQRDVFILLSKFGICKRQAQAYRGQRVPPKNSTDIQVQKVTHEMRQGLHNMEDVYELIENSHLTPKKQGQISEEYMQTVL

Test [5] has as its target D(1A) dopamine receptor (Homo sapiens) (UniProt P21728). The test is described as follows: HTS Assay for Allosteric Agonists of the Human D1 Dopamine Receptor: Primary Screen for Agonists (AID 488981). The method in brief: (§1)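 Tetracycline-induced HEK293 T-REx cells force-coupled to calcium signalling were incubated overnight at 30 C and dye-loaded at room temperature. Calcium flux over 180 s after compound addition flagged agonists; a further 180 s read after EC20 dopamine flagged potentiators.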

Test [6] shares this target. The test is described as follows: HTS Assay for Allosteric Agonists of the Human D1 Dopamine Receptor: Primary Screen for Potentiators (AID 488982). The method in brief: as §1
Test [7] has the same target. The test is described as follows: HTS Assay for Allosteric Agonists of the Human D1 Dopamine Receptor: Primary Screen for Antagonists (AID 488983).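 Further: calcium flux response to an EC80 dopamine challenge measured with no-wash dye; nearly all actives have a fitted effect of over 65% in size.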 Summed up: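 Tetracycline-induced HEK293 T-REx D1 line, force-coupled to calcium flux, read with no-wash calcium dye. Compound added after 10 s baseline, read 180 s for agonism, then EC80 dopamine added and read a further 180 s.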

A short description of test [8]: Validation screen for small molecules that induce genotoxicity in human embryonic kidney (HEK293T) cells expressing luciferase-tagged ELG1 (AID 493106). Further: potency means the concentration at half of the fitted maximal effect. Conditions: luminescence. Summed up: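 HEK293T cells expressing luciferase-tagged ELG1, 2,000 cells/well, exposed to compound 16 hr at 37 °C, 5% CO2. Luciferase read after ONE-Glo, 30 min at room temperature; increased signal indicates genetic stress.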

Test [9] deals with Thyrotropin-releasing hormone receptor (Homo sapiens) (UniProt P34981). Briefly: qHTS for Small Molecule Agonists and Allosteric Enhancers of Human TRH Receptor: Validation Screen for Agonists (AID 493127;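 active means calcium activation more than 3 SD above the typical response in the agonist read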). Conditions: TRH receptor agonist cell assay; at 2 µM; stronger effect = higher value. Summed up: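 TRHR cells loaded with fluo-8 calcium dye; FDSS kinetic fluorescence (Ex 480/Em 530) read at 1 s/cycle after 23 nL compound addition. Agonist-mode calcium response recorded before the 10 nM TRH (EC20) addition.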
Sequence of Thyrotropin-releasing hormone receptor (Homo sapiens) (P34981 whole entry, looked up): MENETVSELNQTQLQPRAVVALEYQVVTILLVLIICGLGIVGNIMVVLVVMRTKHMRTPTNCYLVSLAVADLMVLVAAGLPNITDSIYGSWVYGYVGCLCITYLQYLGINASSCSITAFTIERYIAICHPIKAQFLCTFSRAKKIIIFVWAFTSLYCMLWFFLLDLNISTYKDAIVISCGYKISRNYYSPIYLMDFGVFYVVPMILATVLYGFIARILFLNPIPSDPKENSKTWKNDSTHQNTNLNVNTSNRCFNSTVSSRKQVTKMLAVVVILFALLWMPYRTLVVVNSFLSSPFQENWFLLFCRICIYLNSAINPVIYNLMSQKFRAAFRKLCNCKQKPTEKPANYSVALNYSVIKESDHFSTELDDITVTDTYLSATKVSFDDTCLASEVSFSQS

Test [10] in a line: Nrf2 qHTS screen for inhibitors: Validation (AID 493153; active means well fitted inhibition curve with a large enough effect in the main read-out, with a control signal flat, not every such curve was filed as active). The following applies: viability change: measured here: cytotoxicity max response. Summed up: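 A549 cells carrying ARE-firefly luciferase reporter, 5000 cells/well in 5% FBS OPTI-MEM, treated with compound over a concentration series for 18-24 h at 37 C. Luciferase luminescence gave Nrf2 activity; CellTiter-Fluor fluorescence gave viability.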

A short description of test [11]: qHTS for Inhibitors of Cell Surface uPA Generation: Validation Assay (AID 493164). The method in brief:
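RAW 264.7 cells (4000/well) were plated overnight, then exposed for 18 h at 37 C, 5% CO2 to compounds in a 7-point 1:5 titration (2.45 nM–38.3 uM final). Intracellular ATP was read by ATP-Lite luminescence.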

Test [12] addresses Galactokinase (Homo sapiens) (UniProt P51570). Briefly: qHTS Validation Assay for Inhibitors of Human Galactokinase (GALK) (AID 493189). Summed up: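 Compounds were pin-transferred into ATP buffer, then GALK-galactose mix was added (final 5 nM enzyme, 100 uM galactose, 35 uM ATP). After 1 h at room temperature, remaining ATP was measured luminescently.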
Test [13] is described as follows: Validation screen for small molecules that induce DNA re-replication in SW480 colon adenocarcinoma cells (AID 504364). The method in brief:
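SW480 cells (250/well) exposed 48 h at 37 C, 5% CO2, then Hoechst-stained 40 min. Nuclear DNA content imaged by fluorescence scanning (405 nm excitation, 500-530 nm emission); re-replication scored as increased nuclei with elevated intensity.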

Test [14] concerns the target Peptidyl-prolyl cis-trans isomerase NIMA-interacting 1 (Homo sapiens) (UniProt Q13526). The test is described as follows: qHTS Validation Assay to Find Inhibitors of Pin1 (AID 504536; active means well fitted inhibition curve with a large enough effect in the polarisation, with a control signal flat, not every such curve was filed as active; the % refers to the polarisation). The method in brief:
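Fluorescence polarization competition: compounds (titration) displace HiFluor-488-labeled Pin1-1b peptide from Pin1 (0.3 uM final) in pH 7.5 HEPES buffer with DTT, 10 min at room temperature; %Activity normalized to no-enzyme wells, curves fitted.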

Test [15] has as its target Phosphoglycerate kinase, glycosomal (Trypanosoma brucei brucei) (UniProt P07378). The test is described as follows: qHTS Validation Assay to Find Inhibitors of Phosphoglycerate Kinase (AID 504547). Summed up:
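Substrate/PGK mix plus compound; reaction started with GAPDH (100nM final) to form 1,3-BPG; 60 min RT; Kinase-Glo Plus 10 min; luminescence. TEA 100mM pH 7.6, MgCl2 5mM, Tween-20 0.01%.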

The target in test [16] is Ubiquitin carboxyl-terminal hydrolase 1 (Homo sapiens) (UniProt O94782). The test is described as follows: Inhibitors of USP1/UAF1: Pilot qHTS (AID 504865). Further: nearly all actives have a fitted effect of over 35% in size. Further: potency means the concentration at half of the fitted maximal effect. The method in brief: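 Kinetic fluorescence assay: 1nM USP1/UAF1, 15 min compound preincubation, then 150nM Ub-Rho; 480/540 nm.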
Sequence of Ubiquitin carboxyl-terminal hydrolase 1 (Homo sapiens) (O94782 whole entry, looked up): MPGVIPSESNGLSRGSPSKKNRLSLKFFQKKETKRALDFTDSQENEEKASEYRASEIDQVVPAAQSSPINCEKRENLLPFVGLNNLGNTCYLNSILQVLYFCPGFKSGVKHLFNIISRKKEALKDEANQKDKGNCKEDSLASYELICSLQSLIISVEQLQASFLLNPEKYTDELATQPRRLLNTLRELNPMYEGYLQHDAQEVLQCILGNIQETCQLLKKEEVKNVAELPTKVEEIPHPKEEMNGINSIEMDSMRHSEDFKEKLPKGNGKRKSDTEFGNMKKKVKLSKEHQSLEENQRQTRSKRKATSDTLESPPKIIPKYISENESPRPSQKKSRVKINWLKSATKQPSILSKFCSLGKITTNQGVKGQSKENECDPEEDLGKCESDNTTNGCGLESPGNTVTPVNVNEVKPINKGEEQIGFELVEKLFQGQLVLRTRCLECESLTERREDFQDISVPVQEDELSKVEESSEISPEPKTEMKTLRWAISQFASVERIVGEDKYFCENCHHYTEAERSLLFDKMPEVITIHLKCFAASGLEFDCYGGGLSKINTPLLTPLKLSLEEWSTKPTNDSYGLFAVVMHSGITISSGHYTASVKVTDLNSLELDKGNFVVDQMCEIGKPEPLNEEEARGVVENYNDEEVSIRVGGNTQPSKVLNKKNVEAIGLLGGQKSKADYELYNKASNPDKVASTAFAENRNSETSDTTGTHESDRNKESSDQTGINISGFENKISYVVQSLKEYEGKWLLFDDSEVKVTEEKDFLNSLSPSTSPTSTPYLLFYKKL
A short description of test [17]: qHTS for Inhibitors of ATXN expression: Validation of Cytotoxic Assay (AID 588349). Summed up: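 HEK293 cells treated with titrated compound for 72 hr at 37 degrees C; viability read as intracellular ATP by CellTiter Glo luminescence.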
Test [18] in a line: qHTS for Inhibitors of ATXN expression: Validation (AID 588378). Further: series mostly up to about 57 µM; nearly all actives have a fitted effect of over 75% in size. Summed up: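 Validation of ATXN2 expression inhibitors uses a cell-based luciferase fusion reporter in HEK293 cells, with 24 h compound exposure and paired viability (fluorescence) and reporter (luminescence) end-point reads.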
The target in test [19] is Transient receptor potential cation channel subfamily V member 1 (Homo sapiens) (UniProt Q8NER1). The test is described as follows: HTS Assay for Compounds that Act as Enhancers of the Vanilloid Receptor 1 (AID 488979). Summed up: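 TRPV1-expressing cells loaded with Fluo-8 calcium dye; compounds added and calcium influx read kinetically for 3 min (agonist phase), then capsaicin at EC20 added and read 2 min more for enhancement. Fluorescence ex 480/em 520 nm.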
Sequence of Transient receptor potential cation channel subfamily V member 1 (Homo sapiens) (Q8NER1 whole entry, looked up): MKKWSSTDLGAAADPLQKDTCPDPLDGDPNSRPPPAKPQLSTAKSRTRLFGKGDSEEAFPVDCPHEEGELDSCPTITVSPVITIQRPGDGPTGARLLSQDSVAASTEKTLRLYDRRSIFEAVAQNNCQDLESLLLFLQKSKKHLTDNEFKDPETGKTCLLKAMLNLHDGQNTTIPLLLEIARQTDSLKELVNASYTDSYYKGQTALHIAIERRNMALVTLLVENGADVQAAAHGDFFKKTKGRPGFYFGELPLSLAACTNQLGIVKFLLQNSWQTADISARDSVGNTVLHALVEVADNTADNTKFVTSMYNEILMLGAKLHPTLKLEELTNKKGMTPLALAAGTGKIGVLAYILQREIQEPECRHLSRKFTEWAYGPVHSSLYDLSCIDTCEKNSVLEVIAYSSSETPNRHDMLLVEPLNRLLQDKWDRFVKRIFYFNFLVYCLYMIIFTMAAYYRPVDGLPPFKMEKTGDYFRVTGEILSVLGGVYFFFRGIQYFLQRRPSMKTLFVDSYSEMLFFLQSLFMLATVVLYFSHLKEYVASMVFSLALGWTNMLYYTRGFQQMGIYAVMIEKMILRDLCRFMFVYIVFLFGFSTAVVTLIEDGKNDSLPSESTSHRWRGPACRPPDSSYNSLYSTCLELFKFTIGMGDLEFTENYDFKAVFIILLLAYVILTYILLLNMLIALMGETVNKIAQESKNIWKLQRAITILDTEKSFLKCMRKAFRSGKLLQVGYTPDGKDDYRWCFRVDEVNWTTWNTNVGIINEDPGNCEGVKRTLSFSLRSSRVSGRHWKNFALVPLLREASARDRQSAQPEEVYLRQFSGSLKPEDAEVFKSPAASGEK

In test [20] the target is DNA dC->dU-editing enzyme APOBEC-3G (Homo sapiens) (UniProt Q9HC16). Briefly: qHTS for inhibitors of Vif-A3G interactions: Validation (AID 588379). Summed up: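 HeLa cells stably expressing Vif and A3G-eYFP, 700 cells/well, incubated overnight at 37 deg C, then exposed to compound overnight at 37 deg C. Inhibition of Vif-mediated degradation read as increased yellow fluorescence (Ex 488/Em 500-530) by laser-scanning cytometry.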
Sequence of DNA dC->dU-editing enzyme APOBEC-3G (Homo sapiens) (Q9HC16 whole entry, looked up): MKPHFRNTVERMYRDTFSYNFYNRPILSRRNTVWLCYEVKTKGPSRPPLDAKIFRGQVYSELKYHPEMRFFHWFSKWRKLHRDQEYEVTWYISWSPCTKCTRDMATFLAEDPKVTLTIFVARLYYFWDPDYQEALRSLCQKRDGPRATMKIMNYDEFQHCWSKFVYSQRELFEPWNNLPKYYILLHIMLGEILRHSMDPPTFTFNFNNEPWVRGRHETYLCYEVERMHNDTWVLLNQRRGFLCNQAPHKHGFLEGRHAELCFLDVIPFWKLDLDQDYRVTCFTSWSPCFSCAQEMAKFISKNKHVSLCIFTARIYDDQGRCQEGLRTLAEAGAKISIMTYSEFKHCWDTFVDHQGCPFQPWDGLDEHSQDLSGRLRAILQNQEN

Inconclusive results are not listed. Entries that show only a call come without a potency. The source made the active and inactive calls. Unless noted, the call rests on the fitted dose curve; in most records, active means well fitted curve in the direction sought with a large enough effect; inconclusive means small, poorly fitted or top-dose-only effect, or another doubt; inactive means no such curve, though single readings can be large; an effect the other way counts as inactive or inconclusive.

Sequence of D(1A) dopamine receptor (Homo sapiens) (P21728 whole entry, looked up): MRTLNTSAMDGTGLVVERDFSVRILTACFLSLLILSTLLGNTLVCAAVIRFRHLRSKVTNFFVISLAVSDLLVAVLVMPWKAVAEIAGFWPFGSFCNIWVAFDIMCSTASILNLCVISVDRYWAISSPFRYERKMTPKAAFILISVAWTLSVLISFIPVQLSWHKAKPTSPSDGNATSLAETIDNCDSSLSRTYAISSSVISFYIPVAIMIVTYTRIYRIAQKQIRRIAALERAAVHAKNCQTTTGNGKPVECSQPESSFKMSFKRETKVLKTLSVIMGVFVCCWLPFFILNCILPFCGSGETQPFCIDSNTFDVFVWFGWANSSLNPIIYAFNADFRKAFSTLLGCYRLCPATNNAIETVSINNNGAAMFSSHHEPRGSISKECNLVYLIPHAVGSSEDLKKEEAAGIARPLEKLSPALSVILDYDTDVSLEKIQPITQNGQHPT
Sequence of ATP-dependent 6-phosphofructokinase (Trypanosoma brucei brucei) (O15648 whole entry, looked up): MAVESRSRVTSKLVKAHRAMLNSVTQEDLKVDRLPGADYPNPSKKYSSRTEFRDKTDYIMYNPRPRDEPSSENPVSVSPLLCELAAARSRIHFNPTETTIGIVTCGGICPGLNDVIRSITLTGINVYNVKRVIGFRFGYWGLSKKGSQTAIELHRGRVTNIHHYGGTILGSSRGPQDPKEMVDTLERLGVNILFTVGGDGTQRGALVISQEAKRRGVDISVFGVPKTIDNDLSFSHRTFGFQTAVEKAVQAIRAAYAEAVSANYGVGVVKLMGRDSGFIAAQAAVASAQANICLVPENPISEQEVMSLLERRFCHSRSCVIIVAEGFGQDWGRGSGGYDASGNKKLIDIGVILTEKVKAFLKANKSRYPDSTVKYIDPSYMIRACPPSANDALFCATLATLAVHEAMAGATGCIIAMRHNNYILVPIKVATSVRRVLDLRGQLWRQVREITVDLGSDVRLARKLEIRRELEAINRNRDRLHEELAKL
Sequence of Peptidyl-prolyl cis-trans isomerase NIMA-interacting 1 (Homo sapiens) (Q13526 whole entry, looked up): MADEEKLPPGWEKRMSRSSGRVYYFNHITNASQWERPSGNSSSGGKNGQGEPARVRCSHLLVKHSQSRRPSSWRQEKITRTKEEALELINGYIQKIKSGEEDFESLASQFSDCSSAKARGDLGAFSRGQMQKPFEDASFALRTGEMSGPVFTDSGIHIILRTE
Sequence of Chromobox protein homolog 1 (Homo sapiens) (P83916 whole entry, looked up): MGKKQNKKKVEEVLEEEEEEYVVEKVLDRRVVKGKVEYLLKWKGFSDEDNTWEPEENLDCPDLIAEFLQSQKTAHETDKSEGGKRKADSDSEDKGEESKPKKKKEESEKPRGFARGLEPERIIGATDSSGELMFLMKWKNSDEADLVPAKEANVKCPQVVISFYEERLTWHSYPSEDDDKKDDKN
Sequence of Methanococcus maripaludis chaperonin (MmCpn) (Q6LX38 1-543): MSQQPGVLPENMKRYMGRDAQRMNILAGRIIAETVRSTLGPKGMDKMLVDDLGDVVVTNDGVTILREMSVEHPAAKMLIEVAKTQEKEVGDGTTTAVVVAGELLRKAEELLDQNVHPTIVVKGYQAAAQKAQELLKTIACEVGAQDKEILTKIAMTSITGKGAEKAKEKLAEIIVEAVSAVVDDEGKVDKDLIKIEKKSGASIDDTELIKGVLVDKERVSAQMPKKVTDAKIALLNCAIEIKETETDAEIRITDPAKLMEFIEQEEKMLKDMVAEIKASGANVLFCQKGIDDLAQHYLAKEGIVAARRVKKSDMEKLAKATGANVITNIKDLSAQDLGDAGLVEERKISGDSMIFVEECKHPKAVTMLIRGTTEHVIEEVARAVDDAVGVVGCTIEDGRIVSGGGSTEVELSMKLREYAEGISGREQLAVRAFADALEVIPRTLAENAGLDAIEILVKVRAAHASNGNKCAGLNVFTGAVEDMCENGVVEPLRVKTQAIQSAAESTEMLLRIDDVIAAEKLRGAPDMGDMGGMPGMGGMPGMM

For the compound `CCC1=C[C@@H]2CN(C1)Cc1c([nH]c3ccccc13)[C@@](C(=O)OC)(c1cc3c(cc1OC)N(C)[C@@H]1[C@@](O)(C(=O)OC)[C@H](OC(C)=O)[C@]4(CC)C=CCN5CC[C@]31[C@@H]54)C2`, in test [1], the result was inactive.

In the case of `O=c1c2ccccc2nc2n1CCc1c-2[nH]c2ccccc12`, the result in test [2], in [3], in test [4], in test [5], in test [6] and in test [7] was inactive. Also, the outcome in test [10], in test [11], in test [12], in [13], in [14] and in [15] was inactive. The compound was classed as inactive in test [17] and in test [18]. For the same compound, the Potency in test [8] is 8.2 µM (active). Besides, the activation in test [9] is -4.5% (inactive). In test [10], the viability change is -3.53%. Moreover, the Potency result in [16] is “inactive”.

As to `CC[C@H](CO)Nc1nc(NCc2ccccc2)c2ncn(C(C)C)c2n1`, the outcome in [19] and in [4] was inactive. Besides, in test [9], the activation was 0.312% (inactive).

`CC[C@@]1(O)C(=O)OCc2c1cc1n(c2=O)Cc2cc3cc(O)ccc3nc2-1`: the Potency entry in test [16] was “inactive”.

In the case of `CC(C)(C)NC(=O)[C@H]1CN(Cc2cccnc2)CCN1C[C@@H](O)C[C@@H](Cc1ccccc1)C(=O)N[C@H]1c2ccccc2C[C@H]1O`, the outcome in test [1] was inactive.

As for `CC=CC1=C(C(=O)O)N2C(=O)[C@H](NC(=O)[C@H](N)c3ccc(O)cc3)[C@@H]2SC1`, the compound was called inactive in test [1]. In addition, the Potency result in test [16] was “inactive”.

Take `Nc1ccn([C@@H]2CS[C@H](CO)O2)c(=O)n1`: the compound was called inactive in [1].

Consider `COc1cc(C(=O)NS(=O)(=O)c2ccccc2C)ccc1Cc1cn(C)c2ccc(NC(=O)OC3CCCC3)cc12`, for which the outcome in [1] was inactive. Besides, the Potency in test [16] was 35.5 µM (active).

With `COc1c(N2C[C@@H]3CCCN[C@H]3C2)c(F)cc2c(=O)c(C(=O)O)cn(C3CC3)c12`, the result in test [1] was inactive. Further, the Potency entry in test [16] was “inactive”.

As to `C[C@H]1C[C@@H]2[C@@H]([C@@H](O)C[C@@]3(C)[C@H]2CC[C@]3(O)C(=O)CO)[C@@]2(C)C=CC(=O)C=C12`, the compound was called inactive in test [1]. In addition, the Potency result in [16] was “inactive”.

Take `COC(=O)C[C@](O)(CCCC(C)(C)O)C(=O)O[C@@H]1C(OC)=C[C@]23CCCN2CCc2cc4c(cc2[C@H]13)OCO4`: the outcome in test [1] and in [20] was inactive. Further, the Potency result in test [16] is “inactive”.

For `CC[C@H]1CN2CCc3cc(OC)c(OC)cc3[C@H]2C[C@@H]1C[C@@H]1NCCc2cc(OC)c(OC)cc21`, in test [1], the outcome was inactive.

`O=c1[nH]c(=O)n(C2CCCO2)cc1F` (stereo not given): the outcome in test [1] was inactive. Moreover, the Potency result in [16] was “inactive”.

Turning to `Nc1ccn([C@@H]2O[C@H](CO)[C@H](O)C2(F)F)c(=O)n1`, the result in test [1] was inactive. For the same compound, the Potency result in test [16] was “inactive”.

As to `COC(=O)C1=C(C)NC(C)=C(C(=O)OCCN2CCN(C(c3ccccc3)c3ccccc3)CC2)C1c1cccc([N+](=O)[O-])c1` (stereo not given), the compound was classed as inactive in [1]. For the same compound, the Potency entry in [16] is “inactive”.

As for `CC1(C)O[C@@H]2C[C@@H]3[C@H]4C[C@@H](F)C5=CC(=O)C=C[C@]5(C)[C@@]4(F)[C@@H](O)C[C@]3(C)[C@]2(C(=O)CO)O1`, the call in [1] was inactive. In addition, in test [16], the Potency entry is “inactive”.

In the case of `CN1c2cc(O)c(N=NC(N)=O)cc2CC1S(=O)(=O)O` (stereo not given), the result in test [1] was inactive.

As for `O=C(O)CO.[NH2-].[NH2-].[Pt+2]`, the compound was called inactive in test [1]. The Potency entry in test [16] is “inactive”.

Take `Nc1ccc(S(=O)(=O)Nc2ncccn2)cc1`: in test [1], the call was inactive. For the same compound, in test [16], the Potency entry was “inactive”.

Values taken from PubChem BioAssay (NCATS).
